This is an account of results in PubChem BioAssay.

Activity calls are given as the source filed them. Unless noted, the rule behind the calls is not given here.

The subject of experiment [1] is Wnt5a (protein binding on small-molecule microarray). Briefly: small molecules binding Wnt5a protein – biophysical, small-molecule microarray, 635/667 nm fluorescence, primary screen (AID 1142).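 Note: fluorescence read at 667 nm with signal to noise per printed feature.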 As to conditions: 635 nm fluorescence, higher = more signal.
Experiment [2] in a line: ATP-based viability of Huh7 replicon cells – cell-based, CellTiter-Glo luminescence, basal, 48 h, cytotoxicity control for HCV replication inhibitor project, primary screen (AID 1143).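 Note: Huh7 hepatoma cells carrying a hepatitis C replication reporter with no stimulus; test concentration not given here.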 As to conditions: higher = more signal, called active from +8 up or from −8 down. In general terms: In antiviral work, replicon cells carry a viral genome segment that copies itself.
Experiment [3] in a line: Pseudomonas biofilm growth suppression – PAO1 strain, BacTiter-Glo luminescence, LB-PBS, primary screen (AID 1144). To be noted: P. aeruginosa PAO1 biofilm, 12 h, higher = more signal.
Experiment [4] is described as follows: basal CRE-LacZ reporter activity in PC12 – cell-based, unstimulated, primary screen (AID 1145). As to conditions: no forskolin, luminescence, 4.5 h, higher = more signal, called active from +8 up or from −8 down.
The nature of experiment [5]: forskolin-driven CRE-LacZ activity in PC12 – cell-based, CRE-LacZ reporter, forskolin-stimulated, primary screen (AID 1146).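 Note: PC12 cells with 6xCRE LacZ reporter stimulated by forskolin 10 µM; beta-galactosidase reporter signal reflecting CREB driven transcription.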 To be noted: luminescence, 4.5 h, higher = more signal, called active from +8 up or from −8 down.
Experiment [6] has as its target Streptavidin (Streptomyces avidinii) (UniProt P22629). Briefly: compounds binding control protein streptavidin – biophysical, small-molecule microarray, 635/667 nm fluorescence, artefact control for SMM compound annotation, primary screen (AID 1147).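 Note: signal reflects streptavidin binding to arrayed compounds as a control protein.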 To be noted: higher = more signal.
A short description of experiment [7]: probe aInhba binding on compound microarray – biochemical, small-molecule microarray, 635/667 nm fluorescence, primary screen (AID 1148).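 Note: score merges 667nm spot fluorescence with signal-to-noise for antibody binding to printed compounds.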 To be noted: higher = more signal.
Experiment [8] concerns the target Torsin-1A (Homo sapiens) (UniProt O14656). As to the kind of experiment: TOR1A wild-type binding on microarray – cell lysate, small-molecule microarray, lysate, 635/667 nm, primary screen (AID 1149). As to conditions: COS7 hTOR1A-WT lysate, 635 nm fluorescence, higher = more signal.
Experiment [9] shares this target. Briefly: torsin A mutant lysate binding on microarrays – cell lysate, small-molecule microarray, COS7 lysate, 635/667 nm fluorescence, primary screen (AID 1150).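 Note: score pools 667 nm emission and signal to noise measuring lysate protein binding.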 As to conditions: COS7 hTOR1A mutant lysate, 635 nm fluorescence, higher = more signal.
The test system of experiment [10] is Sonic hedgehog protein (Shh). As to the kind of experiment: Sonic hedgehog microarray binding compounds – biochemical, small-molecule microarray, 635/667 nm fluorescence, primary screen (AID 1151).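 Note: Shh protein binding to compounds spotted on small-molecule microarray slides; score combines spot fluorescence intensity with signal-to-noise across triplicate slides.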 To be noted: 635 nm fluorescence, higher = more signal.

Chain of Torsin-1A (Homo sapiens) (O14656 whole entry, looked up): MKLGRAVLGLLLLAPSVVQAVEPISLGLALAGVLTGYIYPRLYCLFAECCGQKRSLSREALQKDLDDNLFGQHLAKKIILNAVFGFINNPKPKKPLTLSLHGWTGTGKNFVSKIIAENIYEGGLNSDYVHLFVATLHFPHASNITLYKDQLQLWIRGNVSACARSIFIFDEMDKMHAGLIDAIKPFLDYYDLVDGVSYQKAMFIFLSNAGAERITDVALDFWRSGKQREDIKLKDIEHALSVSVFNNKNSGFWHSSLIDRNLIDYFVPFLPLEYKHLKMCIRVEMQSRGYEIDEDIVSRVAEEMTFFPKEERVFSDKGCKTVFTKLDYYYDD
Chain of Streptavidin (Streptomyces avidinii) (P22629 whole entry, looked up): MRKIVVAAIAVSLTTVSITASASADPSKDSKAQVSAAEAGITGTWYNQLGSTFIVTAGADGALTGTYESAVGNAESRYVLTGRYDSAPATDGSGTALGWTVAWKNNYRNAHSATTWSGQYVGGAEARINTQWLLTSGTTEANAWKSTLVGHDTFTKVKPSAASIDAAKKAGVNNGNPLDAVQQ

With `CO[C@H]1O[C@H](CO)[C@@H](OC(=O)Nc2ccc3c(c2)OCO3)[C@H](OC(=O)Nc2ccccc2-c2ccccc2)[C@H]1OC(=O)Nc1ccccc1-c1ccccc1`, the composite z-score in [1] turned out to be 1.07; in experiment [6], 0.2; in experiment [7], 0.196; with Torsin-1A (Homo sapiens) [8], 0.384; with Torsin-1A (Homo sapiens) [9] it was 1.55; in experiment [10], 0.333. For the same molecule, the z-score in experiment [2] was -5.61 (inactive); in experiment [3] it was -0.378 (inactive); in experiment [4] it was 1.5 (inactive); in experiment [5], -1.05 (inactive).
With `CC(C)NC(=O)[C@@]1(C)c2ccccc2C(=O)N(Cc2ccccc2)[C@H]1c1ccc(CO)cc1`, the composite z-score is -0.442 in experiment [1]; -1.23 in [6]; -0.312 in experiment [7]; 0.654 with Torsin-1A (Homo sapiens) [8]; 1.39 with Torsin-1A (Homo sapiens) [9]; 0.504 in experiment [10]. Also, the z-score in experiment [2] was -2.24 (inactive); in experiment [3] it was 0.0156 (inactive); in experiment [4], -0.592 (inactive); in [5] it was -1.08 (inactive).
As to `Cc1ccc(S[C@]2(C(=O)NCCCN(C)C)CC(=O)N(Cc3ccccc3C(F)(F)F)[C@@H]2c2ccc(CO)cc2I)cc1`, the composite z-score in [1] was -0.379; in experiment [6] it was -0.493; in experiment [7], 0.189; with Torsin-1A (Homo sapiens) [8], 0.22; with Torsin-1A (Homo sapiens) [9], -0.144; in [10] it was -0.117. In addition, the z-score in experiment [2] was -1.13 (inactive); in experiment [3], 0.323 (inactive); in experiment [4], -0.464 (inactive); in experiment [5], 1.66 (inactive).
Regarding `C=CC[C@]1(C(=O)NCC(O)CO)COC(c2ccc(OCCCO)cc2)=N1` (stereo not given in full), the composite z-score is 0.359 in experiment [1]; -0.486 in experiment [6]; 0.109 in experiment [7]; 0.185 in the experiment with Torsin-1A (Homo sapiens) [8]; 1.03 in the experiment with Torsin-1A (Homo sapiens) [9]; -0.495 in experiment [10]. Also, the z-score in experiment [2] is 0.154 (inactive); in experiment [3], -0.055 (inactive); in experiment [4] it was 0.792 (inactive); in experiment [5], -0.282 (inactive).
For `O=C(NCc1ccc(F)cc1)[C@H]1C[C@H]2C(=O)N3CCC[C@H]3C(=O)N2[C@H]1c1ccc(O)cc1`, the composite z-score in [1] is -0.216; in experiment [6] it was -1.32; in [7] it was -0.443; with Torsin-1A (Homo sapiens) [8] it was 0.264; with Torsin-1A (Homo sapiens) [9] it was 0.202; in experiment [10], 0.546. Moreover, the z-score is -2.87 (inactive) in experiment [2], 0.893 (inactive) in [3], 1.24 (inactive) in experiment [4] and -0.677 (inactive) in experiment [5].
With `O=C(NC1CC1)[C@@H]1c2ccccc2C(=O)N(Cc2cc(C(F)(F)F)cc(C(F)(F)F)c2)[C@H]1c1ccc(CO)cc1`, the composite z-score in experiment [1] is -0.0738; in experiment [6], 0.0581; in experiment [7] it was -0.248; in the experiment with Torsin-1A (Homo sapiens) [8] it was -0.73; with Torsin-1A (Homo sapiens) [9] it was -0.727; in experiment [10], 0.658. Moreover, the z-score in [2] is -4.67 (inactive); in experiment [3], 0.0176 (inactive); in experiment [4], 1.14 (inactive); in experiment [5], -1.05 (inactive).
Regarding `CO[C@H]1O[C@H](CO)[C@@H](OC(=O)Nc2ccccc2)[C@H](OC(=O)Nc2ccccc2)[C@H]1OC(=O)Nc1ccccc1`, the composite z-score was 0.664 in [1]; 0.0545 in [6]; 0.0343 in experiment [7]; -0.196 with Torsin-1A (Homo sapiens) [8]; 1.07 in the experiment with Torsin-1A (Homo sapiens) [9]; 0.78 in experiment [10]. Also, the z-score was -4.39 (inactive) in [2], -1.41 (inactive) in experiment [3], 1.04 (inactive) in [4] and -2.64 (inactive) in [5].
With `CC(=O)NCCCC[C@@H]1NC(=O)[C@H]2C[C@@H](C(=O)NCCCCCCNC(=O)CS)[C@@H](c3cccc(OCCO)c3)N2C1=O`, the composite z-score in experiment [1] was 0.538; in experiment [6], -0.64; in experiment [7], -0.0448; with Torsin-1A (Homo sapiens) [8], 1.43; with Torsin-1A (Homo sapiens) [9] it was 1.22; in experiment [10], 1.32. Moreover, the z-score in experiment [2] is 0.348 (inactive); in [3] it was -0.286 (inactive); in [4], -0.813 (inactive); in experiment [5], -0.78 (inactive).
For the molecule `CCN(CC)c1ccc(N2CC=CC34O[C@@H]5C=CCCOC(=O)C5[C@H]3C(=O)N(C(C)CO)[C@@H]4C2=O)cc1` (stereo not given in full), the composite z-score is -0.188 in [1]; -0.638 in experiment [6]; 0.166 in [7]; 0.0632 with Torsin-1A (Homo sapiens) [8]; -0.194 in the experiment with Torsin-1A (Homo sapiens) [9]; 1.53 in [10]. In addition, the z-score in experiment [2] was 0.0396 (inactive); in experiment [3] it was 1.25 (inactive); in [4], 1.01 (inactive); in experiment [5], -0.0386 (inactive).
Regarding `NC(=O)N1C(=O)C2C(C1=O)C1C=C(CCCO)C2C(C2CC2)N1Cc1sc2ccccc2c1Cl` (stereo not given), the composite z-score was 0.588 in [1]; 0.526 in [6]; -0.0371 in [7]; 0.842 with Torsin-1A (Homo sapiens) [8]; 0.82 with Torsin-1A (Homo sapiens) [9]; 0.726 in [10]. The z-score was -0.205 (inactive) in experiment [2], 0.0825 (inactive) in [3], 0.261 (inactive) in [4] and -0.654 (inactive) in experiment [5].
Take `COc1ccc(C(=O)Nc2ccc(CN3C(=O)[C@@]4(O[C@@H](CCn5cc(CCO)nn5)[C@H]([Si](C)(C)c5ccc(OC)cc5)[C@H]4C)c4ccccc43)cc2)cc1`: the composite z-score is 0.236 in experiment [1]; 0.421 in [6]; -0.0791 in [7]; 0.671 in the experiment with Torsin-1A (Homo sapiens) [8]; 0.411 with Torsin-1A (Homo sapiens) [9]; 1.4 in [10]. Further, the z-score in [2] was -7.97 (inactive); in [3], 0.173 (inactive); in experiment [4], 6.94 (inactive); in [5] it was -0.632 (inactive).
With `COCCOC(=O)N1C(=O)[C@@]2(c3ccccc31)[C@H](C(=O)N1CCN(c3ncccn3)CC1)[C@H]1C(=O)O[C@H](c3ccccc3)[C@H](c3ccccc3)N1[C@@H]2c1ccccc1OCCO`, the composite z-score in experiment [1] is 0.404; in experiment [6], 0.631; in [7] it was -0.0323; with Torsin-1A (Homo sapiens) [8], 0.545; in the experiment with Torsin-1A (Homo sapiens) [9], 0.0291; in experiment [10], 1.53. Besides, the z-score in experiment [2] is -4.29 (inactive); in experiment [3], -1.51 (inactive); in [4], -2.11 (inactive); in experiment [5] it was -0.885 (inactive).
As to `C=C(CCCC)C(=O)CC[C@H](OC(=O)c1ccccc1-c1ccccc1C(=O)O)c1ccc(OCCO)cc1`, the composite z-score in [1] is 0.475; in experiment [6], -0.092; in experiment [7], 0.0614; in the experiment with Torsin-1A (Homo sapiens) [8] it was 0.374; with Torsin-1A (Homo sapiens) [9], 0.204; in experiment [10] it was 1.91. Moreover, the z-score is -1.19 (inactive) in experiment [2], -1.5 (inactive) in [3], -0.35 (inactive) in experiment [4] and 2.12 (inactive) in [5].
With `CCCCC(O)C1C=CC2C(=O)N(c3ccccc3)C(=O)C2N1Nc1ccccc1` (stereo not given), the composite z-score is -0.152 in [1]; 0.682 in experiment [6]; 0.0278 in experiment [7]; -0.0483 with Torsin-1A (Homo sapiens) [8]; 0.0691 with Torsin-1A (Homo sapiens) [9]; -1.35 in experiment [10]. The z-score is 0.564 (inactive) in [2], -0.279 (inactive) in [3], 0.257 (inactive) in [4] and 0.875 (inactive) in [5].
